About 79,000 compounds went through this panel and 15% of them were active in at least one assay; those are over-represented in the sample as a whole. Active and inactive are the calls of the source. Rule as the data show it: active = growth inhibition above about 70%; inactive = the rest.
What was measured:
[1] = NCI Yeast Anticancer Drug Screen. Data for the rad50 strain (AID 155);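 also: 0% = growth of vehicle-only cultures of the same strain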; settings: S. cerevisiae rad50 strain growth inhibition, stronger effect = higher value
Method in brief: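 Vehicle-treated cultures provide the reference for the growth inhibition reported for compound-exposed, repair-deficient yeast.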

[2] = NCI Yeast Anticancer Drug Screen. Data for the mec2-1 strain (AID 157); settings: S. cerevisiae mec2-1 strain, stronger effect = higher value
Method in brief: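 Readout is yeast growth inhibition, normalised to vehicle-treated controls, in the mec2-1 strain exposed to compound.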

[3] = NCI Yeast Anticancer Drug Screen. Data for the sgs1 mgt1 strain (AID 161);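 also: 0% = growth of cultures given vehicle only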; settings: S. cerevisiae sgs1 mgt1 strain, stronger effect = higher value
Method in brief: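 Percent growth inhibition was derived by comparing compound-exposed mutant yeast with vehicle-exposed cultures. The strain carries alterations in DNA damage repair.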

[4] = NCI Yeast Anticancer Drug Screen. Data for the cln2 rad14 strain (AID 165);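 also: 0% = growth equal to vehicle treated cultures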; settings: S. cerevisiae cln2 rad14 strain, stronger effect = higher value
Method in brief: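 Relative to vehicle controls, growth inhibition of compound-treated cln2 rad14 yeast was recorded.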

[5] = NCI Yeast Anticancer Drug Screen. Data for the bub3 strain (AID 167); settings: S. cerevisiae bub3 mutant strain, stronger effect = higher value
Method in brief: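 Mutant yeast screening strain plus compound; vehicle-treated cultures serve as the 0% inhibition reference.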

[6] = NCI Yeast Anticancer Drug Screen. Data for the mlh1 rad18 strain (AID 175); settings: S. cerevisiae mlh1 rad18 strain growth inhibition, stronger effect = higher value
Method in brief: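 Test agents were incubated with a yeast strain of defined genotype (DNA damage repair defect). Inhibition of growth was derived by comparison with vehicle-exposed cultures.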

[7] = at 5.0 µM (retest, dose inferred, filed as 0.5)
[8] = at 50.0 µM (retest, dose inferred, filed as 5.0)

Measured: growth inhibition

CC(C)C(=O)/C=C/c1c(Cl)cccc1Cl
inactive: [1]; [7] 22% | [1]; [8] 26% | [1]; at 50.0 µM 26.6% | [2]; [7] 14% | [2]; [8] 22% | [2]; at 50.0 µM 41.9% | [3]; [7] 11% | [3]; [8] 20% | [3]; at 50.0 µM 48.4% | [4]; [7] 16% | [4]; [8] 28% | [4]; at 50.0 µM 46% | [5]; [7] 22% | [5]; [8] 18% | [5]; at 50.0 µM 54.9% | [6]; [7] 19% | [6]; [8] 21% | [6]; at 50.0 µM 43.6%

Cc1nc(C)c(C(=O)NNC(=O)C[N+](C)(C)C)cc1C(=O)NNC(=O)C[N+](C)(C)C
inactive: [1]; [7] 66% | [1]; [8] 8% | [1]; at 50.0 µM -23.2% | [2]; [7] 18% | [2]; [8] 7% | [2]; at 50.0 µM -8.4% | [3]; [7] -36% | [3]; [8] -29% | [3]; at 50.0 µM 5.8% | [4]; [7] -2% | [4]; [8] -4% | [4]; at 50.0 µM 7.2% | [5]; [7] -20% | [5]; [8] 8% | [5]; at 50.0 µM -15.2% | [6]; [7] 17% | [6]; [8] 14% | [6]; at 50.0 µM -25.4%

Cc1cccc(CC(C)(C)C)c1NC(=O)C(=O)C(C(=O)c1ccc2ccccc2c1)C1OC(=O)c2ccccc21 (stereo not given)
inactive: [1]; [7] 6% | [1]; at 50.0 µM 52.8% | [2]; [7] -1% | [2]; at 50.0 µM 23.6% | [3]; [7] 9% | [3]; at 50.0 µM 36.3% | [4]; [7] -1% | [4]; at 50.0 µM 12.8% | [5]; [7] 2% | [5]; at 50.0 µM 52.1% | [6]; [7] -1% | [6]; at 50.0 µM 68.2%
active: [1]; [8] 78% | [2]; [8] 92% | [3]; [8] 92% | [4]; [8] 76% | [5]; [8] 93% | [6]; [8] 86%

CC(=O)OCC1OC(n2cnc3c(Cl)nc(Cl)nc32)C(OC(C)=O)C1OC(C)=O (stereo not given)
active: [1]; at 50.0 µM 73.7% | [3]; at 50.0 µM 75.3% | [4]; at 50.0 µM 72.6% | [5]; at 50.0 µM 70% | [6]; at 50.0 µM 74.1%
inactive: [1]; [7] 0% | [1]; [8] 0% | [2]; [7] 1% | [2]; [8] 5% | [2]; at 50.0 µM 54.1% | [3]; [7] -1% | [3]; [8] 7% | [4]; [7] 3% | [4]; [8] 3% | [5]; [7] 1% | [5]; [8] -2% | [6]; [7] -1% | [6]; [8] 0%

CN(C)C1=C(Cl)C(=O)c2ccccc2C1=O
inactive: [1]; [7] 12% | [1]; at 50.0 µM 47.7% | [2]; [7] 14% | [2]; at 50.0 µM 45.6% | [3]; [7] 14% | [3]; at 50.0 µM 44.9% | [4]; [7] 11% | [4]; [8] 60% | [4]; at 50.0 µM 34.8% | [5]; [7] 14% | [6]; [7] 15% | [6]; at 50.0 µM 42.4%
active: [1]; [8] 93% | [2]; [8] 87% | [3]; [8] 93% | [5]; [8] 96% | [5]; at 50.0 µM 82% | [6]; [8] 87%
